Bioassay records as filed in PubChem BioAssay.
mut p53 react: re-activators of the mutant p53 pathway; actives 1.5% (n = 28,000); SW480 PUMA-promoter luciferase, p53 mutant reactivation; activation, % at 9.98 µM; AID 624151; in the data active = activation above about 52%; inconclusive = no clear call, values can overlap the other calls
STK33 kin inh: human STK33 kinase inhibition; Q9BYT3; ADP-Glo luminescence, MBP substrate; inhibition, % at 12.5 µM; actives 0.44% (n = 27,000); AID 2322; in the data active = inhibition above about 20%; inconclusive = no clear call, values can overlap the other calls
Target sequence (Q9BYT3 whole entry, looked up): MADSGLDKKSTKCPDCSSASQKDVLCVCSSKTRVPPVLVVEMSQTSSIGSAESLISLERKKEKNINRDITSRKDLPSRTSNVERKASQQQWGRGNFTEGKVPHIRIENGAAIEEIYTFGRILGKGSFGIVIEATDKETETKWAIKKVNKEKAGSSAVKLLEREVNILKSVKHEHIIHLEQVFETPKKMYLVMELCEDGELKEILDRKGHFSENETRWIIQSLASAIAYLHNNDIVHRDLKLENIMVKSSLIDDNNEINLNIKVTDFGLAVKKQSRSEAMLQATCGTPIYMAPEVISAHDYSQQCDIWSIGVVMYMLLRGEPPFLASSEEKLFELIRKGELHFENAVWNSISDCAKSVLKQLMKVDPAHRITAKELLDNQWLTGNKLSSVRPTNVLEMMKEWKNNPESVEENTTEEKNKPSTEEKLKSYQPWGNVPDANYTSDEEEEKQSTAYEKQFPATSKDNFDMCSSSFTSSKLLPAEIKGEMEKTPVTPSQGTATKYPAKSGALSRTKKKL
NOMO-1 viab: STK33 inhibitor candidate reducing NOMO-1 cell viability; NOMO-1 AML viability, CellTiter-Glo luminescence, 72 h; inhibition, % (concentration not given with the values); actives 7.5% (n = 37,000); in the data active = inhibition above about 80%; inconclusive = no clear call, values can overlap the other calls
MITF inhib: inhibitors of MITF. actives 0.28% (n = 37,000). TRPM1 promoter luciferase, luminescence, 24 h. inhibition, % (no concentration beside the values); in the data active = inhibition above about 85%; inconclusive = no clear call, values can overlap the other calls; inactive = below about 68%;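 note: human melanocyte line stably carrying TRPM1 promoter luciferase reporter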
* = called active by the depositor; ? = inconclusive; . = no result given; ! = a repeat was not active. Many of the other results were omitted from the sample, so hits are more common in it than they were.

SMILES	mut p53 react	STK33 kin inh	NOMO-1 viab	MITF inhib
COc1ccc(CN(C)C[C@@H]2Oc3c(NC(=O)Nc4ccc(F)cc4)cccc3C(=O)N([C@H](C)CO)C[C@H]2C)cc1	.	.	94*	20
COc1ccc(OCC(=O)Nc2cc(-c3nc4ccccc4o3)ccc2C)cc1	-36	3	22	-17
C[C@H](CO)N1C[C@H](C)[C@H](CN(C)Cc2ccc(-c3ccccc3)cc2)Oc2c(NC(=O)Nc3ccc(F)cc3)cccc2C1=O	.	.	70	1
CCOC(=O)c1c(NC(=O)C2CC(c3ccccc3Cl)=NO2)sc(C)c1C (configuration not stated)	-7	-5	3	-15
COc1ccc2nc(Nc3nc(CSc4ccc(Cl)cc4)cc(=O)[nH]3)nc(C)c2c1	6	6	84*	-3
CCOC(=O)Nc1cc(=O)c2ccccc2o1	.	4	119*	-10
COc1cc(CC2COC(=O)C2(O)Cc2ccc(O)c(OC)c2)ccc1O (configuration not stated)	-18	2	54	91*
O=C(CSc1nnnn1-c1ccc(O)cc1)Nc1ccc(F)cc1	-25	1	-3	-7
COc1ccc(NC(=O)Nc2cccc3c2O[C@H](CN(C)Cc2ccc(C(=O)Nc4ccccc4N)cc2)[C@H](C)CN([C@H](C)CO)C3=O)cc1	.	.	140*	23
C[C@@H]1CCCCO[C@H](CN(C)Cc2ccc(Cl)c(Cl)c2)[C@@H](C)CN([C@H](C)CO)C(=O)c2cc(N(C)C)ccc2O1	.	-1	87*	24
CC[C@]1(O)C[C@H]2CN(CCc3c([nH]c4ccccc34)[C@@](C(=O)OC)(c3cc4c(cc3OC)N(C=O)[C@H]3[C@@](O)(C(=O)OC)[C@H](OC(C)=O)[C@@]5(CC)C=CCN6CC[C@]43[C@@H]65)C2)C1	.	0	94*	38
O=C(COc1ccc([N+](=O)[O-])cc1)Nc1ccccc1-c1nc2ccccc2s1	24	0	35	-1
C[C@@H]1CN([C@@H](C)CO)C(=O)Cc2cc(NC(=O)Nc3ccc(C(F)(F)F)cc3)ccc2O[C@@H]1CN(C)C(=O)Nc1cccc2ccccc12	.	-4	83*	40
CCOC(=O)c1ccc(NC(=O)CSc2nc3ccccc3c(=O)[nH]2)cc1	9	2	.	.
C[C@@H]1CN([C@@H](C)CO)C(=O)c2cc(NS(=O)(=O)c3ccc(F)cc3)ccc2O[C@@H]1CN(C)Cc1ccc(Cl)c(Cl)c1	-14	0	110*	65
Cn1c(SCC(=O)Nc2cccc(Br)c2)nnc1-c1cccs1	25	5	-17	0
O=C(COc1ccc(Cl)cc1)CC(=O)c1ccc(Cl)cc1	.	.	110*	-5
COc1cc(NC(=O)CCC(=O)O)ccc1NC(C)=O	5	1	-5	12
Cc1ccc(S(=O)(=O)Nc2ccc3c(c2)C(=O)N([C@@H](C)CO)C[C@@H](C)[C@@H](CN(C)Cc2ccc(Cl)c(Cl)c2)O3)cc1	.	.	117*	75
C[C@@H]1CN([C@H](C)CO)C(=O)c2cc(NC(=O)Cc3cn(C)c4ccccc34)ccc2O[C@@H]1CN(C)C(=O)Nc1cccc2ccccc12	.	.	99*	-14
C[C@@H]1CN([C@H](C)CO)C(=O)Cc2cc(NC(=O)Nc3ccc4c(c3)OCO4)ccc2O[C@H]1CN(C)S(=O)(=O)c1ccccc1	.	0	-5	-6
C=CC[n+]1ccc2ccccc2c1	.	-2	4	10
CCOc1ccc2nc(SCC(=O)Nc3cccc(C(F)(F)F)c3)sc2c1	19	-3	-1	-16
CCCc1cc(=O)[nH]c(SCC(=O)Nc2ccccc2C)n1	11	3	-5	-12
C[C@@H]1CN([C@@H](C)CO)C(=O)c2cccc(NC(=O)Nc3ccc(C(F)(F)F)cc3)c2O[C@H]1CN(C)Cc1ccccc1	.	.	103*	52
SMILES	mut p53 react	STK33 kin inh	NOMO-1 viab	MITF inhib
CCC1SC2=NCN(c3ccccc3)CN2C1=O (configuration not stated)	.	.	101*	6
N=c1oc2ccc3ccccc3c2cc1C(=O)Nc1ccccc1	.	.	115*	11
C[C@H]1CN([C@@H](C)CO)C(=O)Cc2cc(NC(=O)Nc3cccc4ccccc34)ccc2O[C@@H]1CN(C)Cc1ccncc1	.	-1	16	-5
COC(=O)c1sc(SCCOC(=O)c2ccccc2Cl)c2c1CC(C)(C)CC2=O	.	.	6	4
C[C@@H]1CN([C@H](C)CO)C(=O)c2cccc(NC(=O)CCCCCC(=O)Nc3ccccc3N)c2O[C@H]1CN(C)S(=O)(=O)c1ccc(Cl)cc1	.	.	121*	12
C[C@@H]1CN([C@@H](C)CO)C(=O)c2cccc(NC(=O)Nc3ccc4c(c3)OCO4)c2O[C@@H]1CN(C)C(=O)Nc1ccc2c(c1)OCO2	.	.	55	-11
CCn1cc(CNC(=O)c2cc(-c3cccnc3)nc3ccc(Br)cc23)c(C)n1	0	-5	34	-19
Cc1ccc(S(=O)(=O)N(C)C[C@H]2Oc3ccc(NC(=O)Nc4ccc5c(c4)OCO5)cc3CC(=O)N([C@H](C)CO)C[C@@H]2C)cc1	8	.	.	.
C[C@@H]1CN([C@H](C)CO)C(=O)Cc2cc(NC(=O)Nc3ccc(C(F)(F)F)cc3)ccc2O[C@H]1CN(C)S(=O)(=O)c1ccc(F)cc1	.	-1	6	25
COc1ccc(-c2cc(C(F)(F)F)nc(SCC(=O)Nc3cc(F)ccc3C)n2)cc1OC	-2	7	40	-14
Cc1ccc(-n2c(=O)c3c4c(sc3n3c(SCC(=O)c5ccc(F)cc5)nnc23)CCCC4)cc1	-3	3	96*	-3
CCOc1ccccc1Nc1nc(N)nc(CN2CCCCC2C)n1 (configuration not stated)	0	-2	28	15
C[C@H](CO)N1C[C@H](C)[C@H](CN(C)Cc2ccc(C(=O)Nc3ccccc3N)cc2)Oc2ccc(N(C)C)cc2CC1=O	.	.	141*	37
COc1ccc(C)cc1N(CC(=O)Nc1c(C)n(C)n(-c2ccccc2)c1=O)S(C)(=O)=O	-7	2	-3	3
C[C@H](CO)N1C[C@H](C)[C@@H](CN(C)Cc2ccc(Oc3ccccc3)cc2)Oc2c(NC(=O)Nc3ccc(C(F)(F)F)cc3)cccc2C1=O	.	.	97*	22
C[C@H]1CN([C@@H](C)CO)C(=O)c2cc(NC(=O)Nc3ccccc3)ccc2O[C@H]1CN(C)CC1CCCCC1	.	-1	11	-11
Cc1nnc(Nc2ccc(OCC(=O)N3CCN(c4ccccc4)CC3)cc2)c2ccccc12	-43	0	88*	29
CC1=C(CO)C(=O)OC([C@@H](C)C2CC[C@H]3C4C[C@H]5O[C@]56[C@@H](O)C=CC(=O)[C@]6(C)C4CC[C@]23C)C1 (some centres not stated)	.	1	120*	90*
